This is a sample that favours compounds with a hit; in the whole collection about 22% have one here.
Pf growth 48h: inhibits P. falciparum growth in the first generation, 48 h. P. falciparum luciferase growth in erythrocytes, 48 h. Potency, µM (titrated, usually from 28.7 µM), without a hit: at the highest dose activity change, negative = inhibition, usual class: inhibitors. 310,000 tested, 5.9% active; also: potency is read from the fitted curve at half-maximal effect; % is scaled to controls: 0 for no effect and ±100 for the full control effect
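Here the parasites carry a stable luciferase gene and grow inside erythrocytes in Albumax-based RPMI medium with compound for one erythrocytic cycle. Activity is scored as loss of luminescent signal.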
Cycloheximide cs: counter-screen hit for Shiga toxin inhibitors, cycloheximide | AID 2314 | max response, % | 300,000 tested, 12% active | cell reporter, cycloheximide protein synthesis inhibition counterscreen; in the data active = max response mostly above about 13%, no sharp cut-off; inactive = mostly below about 14%; also: read at 38.3 µM for the half of the compounds with a filed dose; 0% is about no effect
LmPK inh: blocks Leishmania mexicana pyruvate kinase activity; purified LmPK, Kinase-Glo ATP luminescence, 1 h; Potency, µM (series often up to 57.5 µM), without a hit: at the top dose activity change, negative = inhibition, usual class: inhibitors; 290,000 tested, 0.37% active; also: potency is read from the fitted curve at half-maximal effect; % is scaled to controls: 0 for no effect and ±100 for the full control effect
Target sequence (Q27686 whole entry, looked up): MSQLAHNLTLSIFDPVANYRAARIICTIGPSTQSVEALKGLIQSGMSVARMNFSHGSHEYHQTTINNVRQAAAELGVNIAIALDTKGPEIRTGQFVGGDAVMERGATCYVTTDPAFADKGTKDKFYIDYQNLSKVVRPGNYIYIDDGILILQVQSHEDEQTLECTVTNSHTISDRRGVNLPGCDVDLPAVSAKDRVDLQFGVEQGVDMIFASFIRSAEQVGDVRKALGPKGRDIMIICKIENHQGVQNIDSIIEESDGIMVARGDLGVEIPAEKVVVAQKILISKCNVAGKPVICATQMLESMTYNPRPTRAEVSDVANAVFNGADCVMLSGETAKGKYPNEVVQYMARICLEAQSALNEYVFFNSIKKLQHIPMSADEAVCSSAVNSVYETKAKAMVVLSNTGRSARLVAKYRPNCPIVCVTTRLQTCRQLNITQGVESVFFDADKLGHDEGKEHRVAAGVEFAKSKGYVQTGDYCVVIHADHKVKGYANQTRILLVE
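Purified LmPK (0.1 nM) converted ADP (0.1 mM) to ATP with PEP (0.5 mM) in imidazole buffer pH 7.2 with KCl and MgCl2, 1 h at room temperature. ATP was read by Kinase-Glo luminescence; data normalized to uninhibited and no-enzyme controls.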
Pf growth 96h: inhibits malaria parasite growth, 96 h; P. falciparum luciferase reporter growth, 96 h; Potency, µM (series often up to 28.7 µM), without a hit: at the top dose activity change, negative = inhibition, usual class: inhibitors; 320,000 tested, 6.9% active; AID 504834; also: potency is read from the fitted curve at half-maximal effect; % is scaled to controls: 0 for no effect and ±100 for the full control effect
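Delayed-death screen, second-generation endpoint: infected erythrocytes, 2% hematocrit, 0.05% parasitemia final; 96 hours at 37 C, 5% CO2; luciferase detection reagent; luminescence decrease equals reduced growth.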
Shiga inhibitor: blocks Shiga toxin action in Vero cells. inhibition, % at 38.7 µM. Vero cells, Shiga toxin protein synthesis inhibition reporter. 290,000 tested, 9.2% active; in the data active = inhibition mostly above about 28%, no sharp cut-off; inactive = mostly below about 43%; also: 0% is about no effect
The depositor's hits bear a star; i = inactive; ? = inconclusive; / = no result shown; + = active, no number; [ ] = another dose, or the depositor's remark. Unless noted, calls follow the shape of the dose curve; as a rule, active = well fitted inhibition curve with a large enough effect; inconclusive = small, poorly fitted or top-dose-only effect, or another doubt; inactive = no such curve, though single readings can be large or run the other way.

SMILES	Pf growth 48h	Cycloheximide cs	LmPK inh	Pf growth 96h	Shiga inhibitor
CCN(CC(=O)Nc1ccc(OC)cc1)C(=O)Cc1ccsc1	-16%	/	/	-22%	/
CCOc1ccc(C(=O)Nc2ccc3[nH]ncc3c2)cc1	183%	19*	-5%	12µM*	32
Cc1ccc(CNC(=O)CN2C(=O)C3(OCCCO3)c3ccccc32)cc1	-4%	-3	0%	10µM*	-11
CCOc1ccc(S(=O)(=O)N(CC(=O)N2CCc3ccccc32)Cc2ccco2)cc1	?	31*	-3%	?	83*
O=C(CSc1nnc2c(n1)[nH]c1ccc(F)cc12)NCc1ccc(F)cc1	15%	-4	-3%	?	2
COc1ccc(NS(=O)(=O)c2cccc(-c3nnc4n3CCCCC4)c2)cc1	?	1	-1%	?	20
Cc1cc(C=O)c(C)n1-c1ccc(N2CCOCC2)c([N+](=O)[O-])c1	-11%	-2	1%	5%	-22
COc1ccc(N=c2ssnc2Cl)cc1	30%	18*	-8%	16%	37*
O=S(=O)(c1ccccc1)N1CCN(c2nc3ccccc3s2)CC1	29%	12	4%	/	24
Cc1ccc(NC(=O)CSCC(=O)Nc2nnc(C)s2)cc1	-1%	/	/	19%	/
O=C1CC(NNC(=O)c2cccc(F)c2)C(=O)N1 (stereo not given)	?	11*	4%	11%	24
CCOC(=O)C1CCCN(C(=O)c2[nH]c3ccc(OC)cc3c2C)C1 (stereo not given)	/	-1	8%	-13%	16
Cc1c(/C(O)=C2\C(=O)C(=O)N(CCCN(C)C)C2c2ccccc2)cnn1-c1ccccc1 (stereo not given)	65%[5.75 µM]	-4	1%	386%	-7
CN1CCN(S(=O)(=O)c2ccc(CNC(=O)c3ccccc3)s2)CC1	-16%	-2	0%	?	-8
CCc1nc(SCC(=O)c2cccs2)c2oc3ccccc3c2n1	0%	27*	0%	0%	44
CC(c1ccccc1)n1cnc2ccccc21 (stereo not given)	-18%	8	0%	32%	19
Oc1ccc(CN2CCc3ccccc3C2)c2cccnc12	?	13	5%	3.7µM*	-7
O=C(O)c1ccc(-c2nc3ccccc3s2)o1	241%	45*	-18%	i	78*
COc1ccc(-c2nnc(SCC(=O)Nc3ccc4c(c3)OCCO4)n2N)cc1OC	3%	-4	3%	?	-3
O=C(Nc1ccc2c(c1)OCCO2)C(=O)NC1CC1	196%	29*	-4%	5%	80*
O=C(NC(NNc1ccc([N+](=O)[O-])cc1)(C(F)(F)F)C(F)(F)F)c1ccccc1Cl	-6%	-3	-2%	?	-14
O=C(COC(=O)/C=C/c1ccc(F)cc1)Nc1nnc(-c2ccccc2)o1	5%	/	/	-12%	/
Cc1ccc(OCCn2nc3ccccc3n2)c(C)c1	25%	32*	0%	/	38*
COc1ccc(-c2noc(CCCc3ccccc3)n2)cc1OC	14%	12*	-2%	13%	21
NC(=O)c1ccc(-c2nc(-c3ccc4c(c3)OCO4)c(-c3ccccn3)[nH]2)cc1	/	-6	/	/	-6
SMILES	Pf growth 48h	Cycloheximide cs	LmPK inh	Pf growth 96h	Shiga inhibitor
Nc1cc(=O)[nH]c(SCC(=O)Nc2ccc(Oc3ccccc3)cc2)n1	-18%	-5	0%	-13%	-7
CCOc1ccc(NC(=O)C2CCN(S(C)(=O)=O)CC2)cc1	-5%	-3	6%	12µM*	/
CC1CC(C)CN(c2oc(Cc3ccccc3)nc2C#N)C1 (stereo not given)	?	6	3%	?	13
COc1ccc(C(=O)NCC(=O)OCc2ccc(Br)cc2)cc1	-2%	-1	-5%	?	-7
COc1cc(CN2CCNC(=O)C2CC(=O)N(C)CCC2CCOCC2)cc(OC)c1 (stereo not given)	-2%	5	-10%	-24%	-5
O=C(CSc1nc2ccccc2o1)N1c2ccccc2Sc2ccc(C(F)(F)F)cc21	13µM*	8	-1%	?	9
Cc1ccc(-c2cc(C(=O)Nc3cc(C)ccc3O)no2)cc1	487%	12	-3%	-25%	20
Cc1[nH]nc2c1C(c1ccc(Cl)cc1)C(C#N)=C(N)O2 (stereo not given)	0%	19*	-4%	-37%	-13
CCCOc1ccc(C(=O)NCCC(=O)NCCCC(=O)O)cc1	1%	-2	4%	-23%	16

Source: PubChem BioAssay (National Center for Advancing Translational Sciences (NCATS))
